Assay results: the supplement of paper PMC10849652
Of roughly 8,800 targets only a part is listed; those with a hit were picked by preference. About 0.5% of all pairs of compound and target were hits.

Tests used:
Test in all cases: log2 fold change, soluble protein after heating vs DMSO (PISA); higher = thermal stabilisation; K562 lysate, 10 uM; active = over 0.2 and 3.5 SD of the protein, either way, in both replicates (recomputed)
[1] = compound: CS(=O)(=O)CCNCc1ccc(-c2ccc3ncnc(Nc4ccc(OCc5cccc(F)c5)c(Cl)c4)c3c2)o1 [lapatinib]
How it was run: (§1)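 A 30 min treatment with 10 μM compound was applied to crude K562 extract at 1 mg/mL protein in PBS pH 7.4 with 1 mM MgCl2. Heating for 3 min spanned 48°C-58°C, after which aliquots were pooled, adjusted to 0.5% NP-40 at 4°C and spun at 21,000xg for 90 min. TMTpro 16plex LC-MS/MS of the supernatant, with channel sums equalised, gave values recorded as log-two fold change in thermal stability against solvent controls, from duplicates.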

[2] = compound: CS(=O)(=O)N1CCN(Cc2cc3nc(-c4cccc5[nH]ncc45)nc(N4CCOCC4)c3s2)CC1 [pictilisib]
How it was run: as §1

[3] = compound: C[C@@H](Oc1cc(-c2cnn(C3CCNCC3)c2)cnc1N)c1c(Cl)ccc(F)c1Cl [crizotinib]
How it was run: as §1

[4] = compound: C[C@H](C1=CC=C(C=C1)C(=O)NC2=C3C=CNC3=NC=C2)N
How it was run: as §1

[5] = compound: C[C@H](Nc1ncnc2nc[nH]c12)c1cc2cccc(Cl)c2c(=O)n1-c1ccccc1 [duvelisib]
How it was run: as §1

[6] = compound: Cc1cc(Nc2cc(CN3CCOCC3)c3nc(C)c(Cc4ccc(Cl)cc4F)n3n2)n[nH]1 [gandotinib]
How it was run: as §1

[7] = compound: Cc1cc(Nc2cc(N3CCN(C)CC3)nc(Sc3ccc(NC(=O)C4CC4)cc3)n2)n[nH]1 [tozasertib]
How it was run: as §1

[8] = compound: Cc1ccc(-n2nc(C(C)(C)C)cc2NC(=O)Nc2ccc(OCCN3CCOCC3)c3ccccc23)cc1 [doramapimod]
How it was run: as §1

[9] = compound: Cc1ccc(NC(=O)c2ccc(CN3CC[C@H](N(C)C)C3)c(C(F)(F)F)c2)cc1Nc1nccc(-c2cncnc2)n1 [bafetinib]
How it was run: as §1

[10] = compound: Cc1cccc(CC(=O)N2CCc3c2ccc(-c2cn(C)c4ncnc(N)c24)c3F)n1
How it was run: as §1

Measured: log2 fold change

PRKAB2 (UniProt O43741)
Sequence of UniProt O43741 (O43741 whole entry, looked up): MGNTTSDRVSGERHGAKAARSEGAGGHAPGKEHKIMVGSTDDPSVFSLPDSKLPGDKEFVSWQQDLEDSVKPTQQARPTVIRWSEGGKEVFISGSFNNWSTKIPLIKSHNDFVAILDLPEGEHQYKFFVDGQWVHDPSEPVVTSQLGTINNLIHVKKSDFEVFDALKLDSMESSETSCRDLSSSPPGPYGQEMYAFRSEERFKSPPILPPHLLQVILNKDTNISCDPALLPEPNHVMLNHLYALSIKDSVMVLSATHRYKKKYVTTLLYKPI
active: [4] -0.698
inactive: [1] -0.029 | [2] 0.09 | [3] -0.013 | [5] 0.019 | [6] 0.25 | [7] 0.111 | [8] 0.039 | [9] 0.052 | [10] 0.142

PIP4K2B (UniProt P78356)
inactive: [1] 0.033 | [2] 0.044 | [3] -0.019 | [4] 0.01 | [5] 0.006 | [6] 0.029 | [7] -0.029 | [8] -0.001 | [9] 0.164 | [10] -0.067

PFKP (UniProt Q01813)
inactive: [1] -0.011 | [2] -0.014 | [3] 0.014 | [4] 0.033 | [5] -0.02 | [6] -0.034 | [7] -0.012 | [8] -0.015 | [9] 0.005 | [10] -0.012

PMS2 (UniProt P54278)
inactive: [1] 0.016 | [2] 0.021 | [3] -0.038 | [4] -0.036 | [5] 0 | [6] -0.064 | [7] -0.014 | [8] -0.038 | [9] 0.021 | [10] 0.037

PHGDH (UniProt O43175)
Sequence of UniProt O43175 (O43175 whole entry, looked up): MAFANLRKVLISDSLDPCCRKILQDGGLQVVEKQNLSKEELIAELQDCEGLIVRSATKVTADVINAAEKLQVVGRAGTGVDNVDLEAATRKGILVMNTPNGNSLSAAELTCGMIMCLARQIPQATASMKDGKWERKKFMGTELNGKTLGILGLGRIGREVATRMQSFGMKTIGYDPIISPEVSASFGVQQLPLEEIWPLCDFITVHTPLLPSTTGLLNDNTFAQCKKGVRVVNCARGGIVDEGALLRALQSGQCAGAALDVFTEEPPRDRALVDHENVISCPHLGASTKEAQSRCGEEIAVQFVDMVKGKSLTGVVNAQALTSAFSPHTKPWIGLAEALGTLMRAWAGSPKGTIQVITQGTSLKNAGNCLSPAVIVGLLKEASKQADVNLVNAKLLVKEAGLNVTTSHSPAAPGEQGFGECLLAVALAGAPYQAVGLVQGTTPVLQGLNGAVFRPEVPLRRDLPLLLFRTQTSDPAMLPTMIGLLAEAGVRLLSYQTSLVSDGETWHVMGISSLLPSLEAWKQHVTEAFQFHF
inactive: [1] -0.053 | [2] 0.005 | [3] 0 | [4] 0.076 | [5] 0 | [6] -0.071 | [7] 0.019 | [8] -0.039 | [9] 0.032 | [10] -0.055

POLR2M (UniProt P0CAP2)
Sequence of UniProt P0CAP2 (P0CAP2 whole entry, looked up): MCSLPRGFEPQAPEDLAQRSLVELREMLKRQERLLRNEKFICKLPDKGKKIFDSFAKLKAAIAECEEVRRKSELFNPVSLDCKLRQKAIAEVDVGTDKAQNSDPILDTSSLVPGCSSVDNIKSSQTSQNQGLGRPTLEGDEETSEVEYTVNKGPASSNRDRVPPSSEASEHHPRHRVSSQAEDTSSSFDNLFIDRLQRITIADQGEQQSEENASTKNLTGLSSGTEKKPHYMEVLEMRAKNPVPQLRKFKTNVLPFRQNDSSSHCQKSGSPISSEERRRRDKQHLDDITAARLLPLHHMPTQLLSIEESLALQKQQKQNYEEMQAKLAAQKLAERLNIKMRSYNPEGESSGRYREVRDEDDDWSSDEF
inactive: [1] -0.034 | [2] -0.055 | [3] 0.016 | [4] -0.031 | [5] 0.015 | [6] 0.02 | [7] 0.185 | [8] 0.009 | [9] -0.011 | [10] 0.041

PTS (UniProt Q03393)
inactive: [1] -0.018 | [2] 0.008 | [3] 0.051 | [4] -0.024 | [5] 0.051 | [6] -0.039 | [7] 0.031 | [8] -0.069 | [9] 0 | [10] 0.05

PRADC1 (UniProt Q9BSG0)
Sequence of UniProt Q9BSG0 (Q9BSG0 whole entry, looked up): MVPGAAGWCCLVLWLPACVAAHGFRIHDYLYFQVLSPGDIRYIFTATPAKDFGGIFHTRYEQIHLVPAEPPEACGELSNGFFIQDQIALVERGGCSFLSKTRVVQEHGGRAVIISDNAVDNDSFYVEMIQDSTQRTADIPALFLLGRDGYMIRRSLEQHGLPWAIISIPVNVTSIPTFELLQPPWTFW
inactive: [1] -0.088 | [2] 0.091 | [3] 0.075 | [4] 0.166 | [5] -0.069 | [6] -0.002 | [8] -0.041 | [9] -0.149 | [10] -0.087

PRKCB isoform 2 (UniProt P05771)
inactive: [1] -0.001 | [2] 0.003 | [3] 0.036 | [4] -0.012 | [5] 0.033 | [6] -0.122 | [7] 0.035 | [8] 0.009 | [9] -0.01 | [10] 0.021

PSTPIP2 (UniProt Q9H939)
Sequence of UniProt Q9H939 (Q9H939 whole entry, looked up): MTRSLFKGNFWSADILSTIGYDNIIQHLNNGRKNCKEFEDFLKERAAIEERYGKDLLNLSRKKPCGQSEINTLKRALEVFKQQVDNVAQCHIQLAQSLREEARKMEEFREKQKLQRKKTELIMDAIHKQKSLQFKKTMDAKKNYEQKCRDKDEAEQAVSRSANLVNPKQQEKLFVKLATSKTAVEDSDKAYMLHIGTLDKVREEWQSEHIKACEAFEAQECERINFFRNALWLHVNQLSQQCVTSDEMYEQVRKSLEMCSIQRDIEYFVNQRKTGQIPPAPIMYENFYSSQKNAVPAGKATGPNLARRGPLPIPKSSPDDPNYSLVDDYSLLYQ
inactive: [1] 0.009 | [2] 0.019 | [3] -0.047 | [4] 0.062 | [5] -0.023 | [6] -0.095 | [7] 0.012 | [8] 0.002 | [9] -0.014 | [10] -0.027

POLA1 (UniProt P09884)
inactive: [1] -0.022 | [2] -0.044 | [3] -0.03 | [4] -0.011 | [5] 0.009 | [6] -0.016 | [7] 0.003 | [8] 0.01 | [9] -0.057 | [10] 0.004

PCYT1B (UniProt Q9Y5K3)
inactive: [1] 0.008 | [2] 0.004 | [3] 0.025 | [4] -0.044 | [5] -0.007 | [6] 0.193 | [7] 0.008 | [8] -0.003 | [9] -0.127
active: [10] 0.239

PRKCA (UniProt P17252)
inactive: [1] -0.041 | [2] -0.021 | [3] -0.019 | [4] 0.054 | [5] -0.057 | [6] -0.207 | [7] 0.021 | [8] -0.023 | [9] -0.069 | [10] -0.079

PICALM (UniProt Q13492)
Sequence of UniProt Q13492 (Q13492 whole entry, looked up): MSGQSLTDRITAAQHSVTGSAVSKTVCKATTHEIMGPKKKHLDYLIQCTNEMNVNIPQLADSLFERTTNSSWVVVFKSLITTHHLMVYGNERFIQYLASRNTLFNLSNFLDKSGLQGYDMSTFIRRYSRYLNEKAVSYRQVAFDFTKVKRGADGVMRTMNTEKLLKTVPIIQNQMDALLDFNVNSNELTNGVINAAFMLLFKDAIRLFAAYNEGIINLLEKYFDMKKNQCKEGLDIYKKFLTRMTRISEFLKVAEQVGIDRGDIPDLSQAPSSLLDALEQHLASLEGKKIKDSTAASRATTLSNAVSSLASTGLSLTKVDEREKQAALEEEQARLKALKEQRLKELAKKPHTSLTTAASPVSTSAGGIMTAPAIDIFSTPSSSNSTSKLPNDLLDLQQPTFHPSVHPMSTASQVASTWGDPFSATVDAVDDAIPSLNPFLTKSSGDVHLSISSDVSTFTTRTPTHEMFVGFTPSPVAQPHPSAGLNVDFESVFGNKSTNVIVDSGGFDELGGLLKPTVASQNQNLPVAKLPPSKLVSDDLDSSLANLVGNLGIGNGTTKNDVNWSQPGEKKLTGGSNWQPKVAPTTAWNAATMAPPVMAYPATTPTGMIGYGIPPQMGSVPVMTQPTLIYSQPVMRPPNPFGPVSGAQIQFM
inactive: [1] 0.012 | [2] 0.001 | [3] 0.024 | [4] 0.052 | [5] 0.012 | [6] 0.022 | [7] 0.013 | [8] 0.028 | [9] -0.055 | [10] -0.007

PRKACB isoform 2 (UniProt P22694)
inactive: [1] -0.063 | [2] -0.042 | [3] -0.018 | [4] 0.141 | [5] 0.024 | [6] -0.071 | [7] -0.001 | [8] -0.023 | [9] -0.04 | [10] -0.131

PXMP4 (UniProt Q9Y6I8)
inactive: [1] -0.071 | [2] 0.066 | [3] -0.29 | [4] -0.068 | [5] -0.112 | [6] -0.221 | [7] -0.034 | [8] 0.238 | [9] -0.148 | [10] 0.194

PIP5K1A (UniProt Q99755)
inactive: [1] -0.117 | [2] 0.07 | [3] -0.168 | [4] 0.03 | [5] -0.043 | [6] -0.013 | [8] 0.093 | [9] -0.062 | [10] -0.034

PIP4K2A (UniProt P48426)
Sequence of UniProt P48426 (P48426 whole entry, looked up): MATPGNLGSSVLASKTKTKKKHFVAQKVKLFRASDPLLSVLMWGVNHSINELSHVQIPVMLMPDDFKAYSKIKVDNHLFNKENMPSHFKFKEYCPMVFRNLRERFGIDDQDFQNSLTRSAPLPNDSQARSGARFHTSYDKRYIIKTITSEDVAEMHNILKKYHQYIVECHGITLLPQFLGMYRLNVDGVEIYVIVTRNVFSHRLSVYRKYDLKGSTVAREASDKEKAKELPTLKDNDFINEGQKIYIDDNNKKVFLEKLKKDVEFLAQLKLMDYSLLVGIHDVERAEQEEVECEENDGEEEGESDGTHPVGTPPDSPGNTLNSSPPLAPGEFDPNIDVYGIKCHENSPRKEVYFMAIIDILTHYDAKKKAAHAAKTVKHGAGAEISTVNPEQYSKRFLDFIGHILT
inactive: [1] -0.04 | [2] 0.032 | [3] 0.019 | [4] -0.089 | [5] 0.05 | [6] 0.109 | [7] 0.014 | [8] -0.035 | [10] 0.005
active: [9] 0.301

PRMT8 (UniProt Q9NR22)
inactive: [1] -0.011 | [2] 0.004 | [3] -0.037 | [5] 0.012 | [6] 0.071 | [7] 0.008 | [8] -0.001 | [9] -0.112 | [10] 0.168
active: [4] -0.256

POMP (UniProt Q9Y244)
inactive: [1] 0.048 | [2] 0.031 | [3] -0.054 | [4] 0.221 | [5] 0.11 | [6] -0.063 | [7] 0.022 | [8] 0.038 | [9] 0.017 | [10] -0.038

PPP2R5C isoform 5 (UniProt Q13362)
inactive: [1] -0.03 | [2] 0.01 | [3] 0.004 | [4] 0.069 | [5] 0.02 | [6] -0.08 | [7] 0.054 | [8] -0.005 | [9] -0.001 | [10] -0.036

PCBP2 isoform 8 (UniProt Q15366)
Sequence of UniProt Q15366 (Q15366 whole entry, looked up): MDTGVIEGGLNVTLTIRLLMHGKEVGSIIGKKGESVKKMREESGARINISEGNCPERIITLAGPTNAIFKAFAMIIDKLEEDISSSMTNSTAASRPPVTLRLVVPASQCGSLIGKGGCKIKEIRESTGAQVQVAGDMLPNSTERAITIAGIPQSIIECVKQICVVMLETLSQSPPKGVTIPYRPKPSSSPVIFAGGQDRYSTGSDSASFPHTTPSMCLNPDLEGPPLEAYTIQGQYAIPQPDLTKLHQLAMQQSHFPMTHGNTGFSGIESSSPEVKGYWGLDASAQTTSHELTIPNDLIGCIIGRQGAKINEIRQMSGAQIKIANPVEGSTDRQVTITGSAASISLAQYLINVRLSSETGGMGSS
inactive: [1] 0.022 | [2] -0.013 | [3] 0.001 | [4] 0.013 | [5] 0.04 | [6] 0.029 | [7] -0.026 | [8] -0.092 | [9] 0.082 | [10] 0.036

PDF (UniProt Q9HBH1)
Sequence of UniProt Q9HBH1 (Q9HBH1 whole entry, looked up): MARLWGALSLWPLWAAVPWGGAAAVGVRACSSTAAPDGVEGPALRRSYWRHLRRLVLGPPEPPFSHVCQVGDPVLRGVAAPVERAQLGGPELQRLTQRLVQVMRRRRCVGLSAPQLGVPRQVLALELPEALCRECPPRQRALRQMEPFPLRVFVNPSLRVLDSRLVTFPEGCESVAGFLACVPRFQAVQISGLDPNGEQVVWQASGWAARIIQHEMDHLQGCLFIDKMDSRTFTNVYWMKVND
inactive: [1] 0.027 | [2] -0.016 | [3] -0.067 | [4] 0.018 | [5] -0.076 | [6] -0.019 | [7] 0.029 | [8] 0.027 | [9] -0.162 | [10] 0.025

PGLS (UniProt O95336)
Sequence of UniProt O95336 (O95336 whole entry, looked up): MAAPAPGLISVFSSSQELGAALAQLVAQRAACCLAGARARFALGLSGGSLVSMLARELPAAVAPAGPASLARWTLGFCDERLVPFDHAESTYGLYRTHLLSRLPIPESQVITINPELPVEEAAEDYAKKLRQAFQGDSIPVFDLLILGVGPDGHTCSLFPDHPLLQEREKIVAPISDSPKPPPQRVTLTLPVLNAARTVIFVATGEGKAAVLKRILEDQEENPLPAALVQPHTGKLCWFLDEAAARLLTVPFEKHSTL
inactive: [1] 0.068 | [2] 0.011 | [3] 0 | [4] 0.206 | [5] 0.033 | [6] -0.084 | [7] 0.008 | [8] 0.004 | [9] -0.031 | [10] -0.14

PSMB9 (UniProt P28065)
Sequence of UniProt P28065 (P28065 whole entry, looked up): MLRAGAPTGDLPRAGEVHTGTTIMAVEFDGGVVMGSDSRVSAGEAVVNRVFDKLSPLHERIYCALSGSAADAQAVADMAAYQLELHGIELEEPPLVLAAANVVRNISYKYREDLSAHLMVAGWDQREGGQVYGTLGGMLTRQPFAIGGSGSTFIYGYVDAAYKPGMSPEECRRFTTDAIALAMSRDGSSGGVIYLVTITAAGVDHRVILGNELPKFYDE
inactive: [1] -0.093 | [2] 0.028 | [3] -0.098 | [4] -0.033 | [5] 0.01 | [6] 0.013 | [7] -0.087 | [8] -0.033 | [9] -0.25 | [10] 0.022

PEF1 (UniProt Q9UBV8)
Sequence of UniProt Q9UBV8 (Q9UBV8 whole entry, looked up): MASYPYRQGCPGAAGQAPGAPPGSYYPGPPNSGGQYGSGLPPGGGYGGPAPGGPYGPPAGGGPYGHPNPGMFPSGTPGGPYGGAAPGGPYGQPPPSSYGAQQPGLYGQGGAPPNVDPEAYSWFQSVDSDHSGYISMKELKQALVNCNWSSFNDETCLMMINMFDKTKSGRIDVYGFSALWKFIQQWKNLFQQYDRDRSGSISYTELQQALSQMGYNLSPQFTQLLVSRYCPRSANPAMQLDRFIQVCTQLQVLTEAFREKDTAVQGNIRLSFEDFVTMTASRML
inactive: [1] 0.019 | [2] 0.041 | [3] -0.002 | [4] 0.051 | [5] -0.004 | [6] -0.055 | [7] 0.032 | [8] -0.01 | [9] -0.027 | [10] 0.051

PRG4 (UniProt Q92954)
active: [4] -1.36
inactive: [1] -0.097 | [2] -0.408 | [3] -0.118 | [5] 0.042 | [6] 0.051 | [8] 0.201 | [9] -0.238 | [10] 0.278

PRKCSH (UniProt K7ELL7)
inactive: [1] -0.009 | [2] 0.028 | [3] 0.061 | [4] 0.181 | [5] 0.1 | [6] -0.047 | [7] 0.062 | [8] -0.044 | [9] 0.031 | [10] -0.019

PTPN1 (UniProt P18031)
inactive: [1] -0.022 | [2] -0.022 | [3] -0.031 | [4] -0.042 | [5] -0.007 | [6] -0.055 | [7] 0.069 | [8] 0.059 | [9] -0.029 | [10] 0.062
